Screening data deposited in PubChem BioAssay by National Center for Advancing Translational Sciences (NCATS).
LASV entry inh = qHTS for Inhibitors of binding or entry into cells for Lassa Virus | Lassa virus pseudotype entry inhibition, cell reporter | AID 540256, 2011 | 300,000 compounds, 1.2% hits | Potency, µM (top dose mostly 37.9 µM), for inactives: top-dose activity change, negative = inhibition, actives largely listed as inhibitors; calls by dose curve; tested in HEK293 cells; also: nearly all actives have a fitted effect of over 50% in size
Sm TGR block = qHTS Assay for the Inhibitors of Schistosoma Mansoni Peroxiredoxins; purified TGR, DTNB reduction, TNB absorbance 405 nm; 360,000 compounds, 3% hits; Potency, µM (series often up to 114 µM), without a hit: top-dose activity change, negative = inhibition, actives largely listed as inhibitors; Schistosoma mansoni thioredoxin glutathione reductase (TGR), Q962Y6; also: nearly all actives have a fitted effect of over 60% in size
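Kinetic colorimetric format: TGR-catalysed, NADPH-driven DTNB reduction monitored via TNB absorbance. Enzyme dispensed at 20 nM; compound exposure 15 min at room temperature before reaction start.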
MARV entry inh = qHTS for inhibitors of binding or entry into cells for Marburg Virus; Marburg virus pseudotyped entry inhibition, cell reporter; Potency, µM (highest dose often 37.8 µM), for inactives: top-dose activity change, negative = inhibition, actives largely listed as inhibitors; 300,000 compounds, 1.8% hits; AID 540276, 2011; calls by dose curve; tested in HEK293 cells
FMDV antiviral = High Throughput Screening for Foot and Mouth Disease Virus Antivirals; FMDV antiviral cell-based qHTS; Potency, µM (doses to about 57.9 µM), inactives show at the highest dose activity change, negative = inhibition, most hits filed as inhibitors; 410,000 compounds, 1.2% hits; AID 1159524, 2015; calls by dose curve; tested in HEK293T cells; also: read-out not given here; nearly all actives have a fitted effect of over 45% in size
RE007 growth inh = qHTS Assay for Inhibitors of the HIV-1 protein Vpr; Potency, µM (highest dose often 92.2 µM), for inactives: at the top dose activity change, negative = less growth, most hits filed as inhibitors; 360,000 compounds, 0.21% hits; S. pombe RE007 Vpr strain, BacTiter-Glo ATP luminescence, 24 h; active = well fitted falling curve with a large enough effect; inconclusive = small, poorly fitted or top-dose-only effect; inactive = no such curve, though single readings can be large or run the other way; also: nearly all actives have a fitted effect of over 50% in size
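Fission yeast strain RE007, carrying one chromosomally integrated HIV-1 vpr copy, was seeded at OD 0.01 in PMG+AL medium with 23 nL pinned compound. After 24 h at 30 °C and 99% humidity, viability was read by BacTiter-Glo luminescence.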
HCV inhibitor = qHTS Assay for Inhibitors of Hepatitis C Virus (HCV); Huh7.5.1 HCVcc-Cre infection, luciferase reporter, 44 h; Potency, µM (top dose mostly 41.8 µM), for inactives: top-dose activity change, negative = inhibition, most hits filed as inhibitors; 340,000 compounds, 3.4% hits; AID 651820, 2012
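Cells seeded at 1,000/well and cultured 4 h, then compounds added followed by HCVcc-Cre virus (~0.5 moi). After 44 h further culture, luciferase substrate was added, plates held 15 min at room temperature, and luminescence read for 15 sec.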
An asterisk follows results filed as active; u = inconclusive; x = no result shown; [ ] = dose if it differs, or a comment. Shown are actives, neighbours in structure and some others; about 7.2% of the full set was active somewhere. Unless noted, calls follow the shape of the dose curve; as a rule, active = well fitted curve in the direction sought with a large enough effect; inconclusive = small, poorly fitted or top-dose-only effect, or another doubt; inactive = no such curve, though single readings can be large; an effect the other way counts as inactive or inconclusive. % is scaled to controls: 0 for no effect and ±100 for the full control effect; potency is read from the fitted curve at half-maximal effect.

SMILES	LASV entry inh	Sm TGR block	MARV entry inh	FMDV antiviral	RE007 growth inh	HCV inhibitor
NC(=O)c1ccccc1-c1nc(-n2ccnc2)c2ccccc2n1	x	x	x	0%	x	x
Clc1ccccc1C1Nc2cccc3cccc(c23)N1	x	18µM*	x	-11%	u	-2%
CCSc1ncc(Cl)c(C(=O)N(Cc2ccc(C(C)(C)C)cc2)C2CCS(=O)(=O)C2)n1 (configuration not stated)	-28%[46.1 µM]	-3%	u	-15%	x	x
C#Cc1cccc(Nc2nc(NCc3ccccc3OC)nc3ccsc23)c1	x	x	x	32µM*	-16%	x
CC1(C)CC(=O)C(CC2=C(O)CC(C)(C)CC2=O)=C(O)C1	1%	2.8µM*	19%	u	-17%	11%
CN(C)CCNc1nc(-c2ccco2)c2c(c1C#N)CC(C)(C)OC2	2%	-2%	-18%	-12%	0%	u
Cc1nn(-c2nc3ccccc3[nH]2)c(=O)c2ccccc12	u	3%	u	0.79µM*	6.3µM*	14%
O=C(NCCc1ccc(Cl)cc1)c1ccc(Cn2c(=O)[nH]c3ccccc3c2=O)cc1	-8%[46.1 µM]	-4%	x	-24%	x	x
CNS(=O)(=O)c1ccc2nc(NC(=O)/C=C/c3ccco3)sc2c1	-16%[46.1 µM]	22µM*	-24%[46.1 µM]	1%	-13%	u
O=C(NCC1CCN(Cc2ccccc2Cl)CC1)c1cc2ccc3cccnc3c2[nH]1	-23%[46.1 µM]	2%	x	-8%	x	x
Cc1ccc(-c2cc(-c3ccc(F)cc3)c(C#N)c(N)n2)o1	u	20µM*	u	-2%	u	u
O=C(O)c1c(Cl)cccc1Cl	x	-8%	-5%	-4%	11%	3%
Cn1cccc1C(=O)N1CCC2(CCN(C(=O)Nc3ccccc3)CC2)CC1	x	x	x	-5%	x	x
CC(C)Oc1ccc(C(=O)OCC(=O)NC2CCCCCC2)cc1	x	-17%	x	u	-10%	11µM*
O=C(Nc1ccccc1)C1Cc2ccccc2CN1C(=O)c1ccco1 (configuration not stated)	14%	40µM*	7%[46.1 µM]	63%	19%	-6%
Cc1ccc(-n2c([O-])nc(-[n+]3ccccc3)c2C=O)cc1	19%	40µM*	0%	x	11%	7%
Cc1ccc(N2C(=O)CS(=O)(=O)C23C(=O)Nc2ccccc23)cc1C (configuration not stated)	2%[46.1 µM]	0%	x	-30%	x	x
O=C(CSc1c2c(nc3ccc(Cl)cc13)CCCC2)N1CCCCC1	-16%[46.1 µM]	-3%	6%[46.1 µM]	u	x	x
OC[C@H]1O[C@@H](n2cnc3c(NCc4ccco4)ncnc32)[C@H](O)[C@@H]1O	x	x	x	-24%	0%[18.4 µM]	18µM*
O=C(COc1cccc2cccnc12)Nc1nccs1	u	1%	8%	23%	-2%	-10%
COc1ccc2sc(-c3ccc(SC)cc3)c(C#CCO)c2c1	x	x	x	-16%	-11%	2.8µM*
COCCCn1c(SCC(=O)Nc2ccc3c(c2)OCCO3)nnc1-c1ccoc1C	u	0%	7%	-20%	2%	15%
Cc1ccc(S(=O)(=O)CC#CCOC(=O)c2ccc([N+](=O)[O-])cc2)cc1	x	0.63µM*	-3%	x	x	x
CC(=O)N1C(=O)NC(C)=C(C#N)C1c1ccccc1 (configuration not stated)	x	x	-10%[14.2 µM]	x	x	x
CC1CCN(c2nn3c(=O)c(C(=O)NCCCOC(C)C)cnc3s2)CC1	u	10%	x	-25%	x	x
SMILES	LASV entry inh	Sm TGR block	MARV entry inh	FMDV antiviral	RE007 growth inh	HCV inhibitor
COc1ccc(C(CNC(=O)c2cc(S(=O)(=O)N3CCN(c4ccccc4)CC3)ccc2Cl)N(C)C)cc1 (configuration not stated)	x	x	x	u	-4%	16µM*
CCCCOc1ccc(CNn2c(C)nc3ccccc3c2=O)cc1	-1%	7%	u	u	4%	10µM*
O=C(c1ccc(Cl)c(S(=O)(=O)N2CCOCC2)c1)N(Cc1ccco1)Cc1cccs1	u	u	u	0%	-23%	u
CCOC(=O)/C(C#N)=C(C)/C=C1\Sc2ccccc2N1CC	20%	-22%	u	12%	2%	u
CC1(C)CC(=O)c2c(oc3c(Cl)cc(NS(=O)(=O)c4ccc(Cl)cc4)cc23)C1	0%[46.1 µM]	-9%	13%[46.1 µM]	11%	x	x
O=C(NCc1ccccc1)C(c1ccccc1)N(Cc1cccs1)C(=O)c1cnccn1 (configuration not stated)	-6%	-22%	21µM*	-2%	-2%	7%
N#Cc1c(Nc2ccccc2)sc(C(=O)c2ccccc2)c1N	-26%	1%	1%	-9%	6%	u
COc1ccccc1-c1cc2nc(C)c(CCC(=O)NCCc3cccc(C)c3)c(C)n2n1	-12%[46.1 µM]	-6%	-26%[46.1 µM]	-15%	x	x
CCn1c(O)c(N=NC(=O)CNC(=O)/C=C/c2ccco2)c2ccccc21	-2%	35µM*	-1%	x	-2%	-8%
O=C(Nc1ccc(CN2CCS(=O)(=O)CC2)cc1)c1ccccc1	x	-1%	x	-6%	5%	6%
OC1(c2cccnc2)CCN(Cc2ccc3c(c2)CN(Cc2cccc(F)c2F)CCO3)CC1	x	x	x	-13%	x	x
